# Experimental data from PubChem BioAssay (NCATS).
# Records with an inconclusive call do not appear. Where a call stands in place of a potency, no number is given. Calls of active or inactive are those of the source. Unless noted, calls follow the shape of the dose curve; as a rule, active = well fitted curve in the direction sought with a large enough effect; inconclusive = small, poorly fitted or top-dose-only effect, or another doubt; inactive = no such curve, though single readings can be large; an effect the other way counts as inactive or inconclusive.
# Tests used:
# [1] = Nrf2 qHTS screen for inhibitors: Validation (AID 493153; active = well fitted inhibition curve with a large enough effect in the main read-out, with a control signal flat, not every such curve was filed as active); settings: Potency: luciferase luminescence; viability change: measured here: cytotoxicity max response
# Method in brief: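 Concentration-response on A549 ARE_Fluc reporter cells exposed 18-24 h at 37 C, 5% CO2. Cytotoxicity read first by CellTiter-Fluor fluorescence (Ex 405/Em 525), then Nrf2 inhibition by BugLite luminescence after 15 min.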
# [2] = qHTS for Inhibitors of Cell Surface uPA Generation: Validation Assay (AID 493164);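 also: RAW 264.7 macrophage cells exposed to compound for 18 h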
# Method in brief: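 ATP-Lite luminescence read-out: ATP remains high when uPA activity-dependent LF translocation into the cytoplasm is blocked. RAW 264.7 cells, 18 h compound exposure at 37 C; 7-point titration, 2.45 nM to 38.3 uM final.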
# [3] = biological target: Galactokinase (Homo sapiens) (UniProt P51570); test: qHTS Validation Assay for Inhibitors of Human Galactokinase (GALK) (AID 493189)
# Method in brief: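 Luminescence from leftover ATP (Kinase-Glo Plus, 10 min) served as read-out after a 1 h room-temperature reaction of 5 nM GALK, 100 uM galactose and 35 uM ATP at pH8.0.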
# [4] = Validation screen for small molecules that induce DNA re-replication in SW480 colon adenocarcinoma cells (AID 504364)
# Method in brief: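 Image-based DNA content read-out: Hoechst stain 40 min, total nuclear fluorescence intensity (ex 405 nm, em 500-530 nm) after 48 h compound exposure of 250 SW480 cells/well at 37 C, 5% CO2, versus DMSO vehicle.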
# [5] = biological target: Peptidyl-prolyl cis-trans isomerase NIMA-interacting 1 (Homo sapiens) (UniProt Q13526); test: qHTS Validation Assay to Find Inhibitors of Pin1 (AID 504536; active = well fitted inhibition curve with a large enough effect in the polarisation, with a control signal flat, not every such curve was filed as active; the % refers to the polarisation; also: potency is read from the fitted curve at half-maximal effect)
# Method in brief: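 Fluorescence polarization competition: compounds (titration) displace HiFluor-488-labeled Pin1-1b peptide from Pin1 (0.3 uM final) in pH 7.5 HEPES buffer with DTT, 10 min at room temperature; %Activity normalized to no-enzyme wells, curves fitted.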
# [6] = biological target: Phosphoglycerate kinase, glycosomal (Trypanosoma brucei brucei) (UniProt P07378); test: qHTS Validation Assay to Find Inhibitors of Phosphoglycerate Kinase (AID 504547)
# Method in brief: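 Luminescence end-point (Kinase-Glo Plus, 10 min) after a 60 min room-temperature coupled reaction. GAPDH at 100nM final supplies 1,3-BPG to PGK. Buffer: 100mM TEA pH 7.6, 5mM MgCl2, 0.01% Tween-20. Wells lacking PGK served as controls.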
# [7] = biological target: phosphoglycerate mutase (Leishmania major) (UniProt Q4Q090); test: qHTS Validation Assay to Find Inhibitors of Phosphoglycerate Mutase (AID 504548); settings: Potency: inhibition qHTS;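 also: end-point luminescence from Kinase-GloPlus after the PGAM reaction; series mostly up to about 58 µM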
# Method in brief: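 Inhibition of L. major PGAM was assessed by Kinase-GloPlus luminescence following a 45-minute room-temperature reaction with enzyme at 1.25nM final.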
# [8] = qHTS for Inhibitors of ATXN expression: Validation of Cytotoxic Assay (AID 588349)
# Method in brief: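 Cytotoxicity counter-screen: ATP-based luminescent viability (CellTiter Glo) after 72 hr exposure of HEK293 cells to a compound titration at 37 degrees C.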
# [9] = qHTS for Inhibitors of ATXN expression: Validation (AID 588378); also: series mostly up to about 57 µM; nearly all actives have a fitted effect of over 75% in size
# Method in brief: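 Cells: HEK293-ATXN2-FFLuc, phenol-red free DMEM, 2 h attachment. Compound pin-transfer, 24 h, 37 degrees C, 5% CO2. CellTiter-Fluor 30 min, Ex405/Em525; Bright-Glo 5 min, luminescence 2 s exposure.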
# [10] = biological target: Ubiquitin carboxyl-terminal hydrolase 1 (Homo sapiens) (UniProt O94782); test: Inhibitors of USP1/UAF1: Pilot qHTS (AID 504865); also: nearly all actives have a fitted effect of over 35% in size; also: potency is read from the fitted curve at half-maximal effect
# Method in brief: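 1nM USP1/UAF1 + cpd, 15 min RT; start w/ Ub-Rho 150nM final; kinetic FL 480/540 nm, 6 reads q60 s. Buffer 50mM HEPES pH 7.8, 0.5mM EDTA, 1mM TCEP, 0.01% Tween-20, 0.1 mg/ml BSA.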
# [11] = biological target: DNA dC->dU-editing enzyme APOBEC-3G (Homo sapiens) (UniProt Q9HC16); test: qHTS for inhibitors of Vif-A3G interactions: Validation (AID 588379)
# Method in brief: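 Yellow fluorescence (Ex 488, Em 500-530) of Vif-coexpressing HeLa A3G-eYFP cells, scanned by Acumen cytometer, reports blocked A3G degradation. Cells plated at 700/well overnight at 37 deg C before compound addition, then a further overnight compound incubation at 37 deg C.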
# [12] = biological target: Estrogen receptor (Homo sapiens) (UniProt P03372); test: qHTS assay for small molecule agonists of estrogen receptor alpha signaling (AID 588514; calls by dose curve; also: nearly all actives have a fitted effect of over 70% in size)
# Method in brief: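 EC50 and efficacy came from Hill fits of beta-lactamase reporter signal (CCF4 dye, 2 h at room temperature) scaled between DMSO and 20 nM 17-beta-estradiol. Agonist mode: HEK293 ER-alpha-UAS-bla cells in charcoal/dextran-stripped serum medium, 18 h compound exposure at 37 C.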
# [13] = biological target: Androgen receptor (Homo sapiens) (UniProt P10275); test: qHTS assay for small molecule agonists of androgen receptor signaling (AID 588515; active = well fitted curve in the direction sought with a large enough effect in the signal ratio, with a control signal flat; the % refers to the signal ratio); settings: AR-UAS-bla HEK293, beta-lactamase ratio, agonist 16 h; stronger effect = higher value
# Method in brief: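 Stimulation of an AR-responsive β-lactamase reporter in GripTite HEK293 cells was measured after 16 h compound exposure at 37 °C, via CCF4 fluorescence after 2 h RT. EC50 from Hill fits, normalized to R1881 at 30 nM.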
# [14] = biological target: Androgen receptor (Homo sapiens) (UniProt P10275); test: qHTS assay for small molecule antagonists of androgen receptor signaling (AID 588516; active = well fitted curve in the direction sought with a large enough effect in the signal ratio, with a control signal flat, not every such curve was filed as active; the % refers to the signal ratio)
# Method in brief: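 HEK293 AR-UAS-bla cells, 10% dialyzed FBS medium; cpd titration + R1881 10 nM final, 16 h 37 C; CCF4 2 h RT; FRET ratio; IC50/efficacy via Hill fit.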
# [15] = biological target: Glucocorticoid receptor (Homo sapiens) (UniProt P04150); test: qHTS assay for small molecule antagonists of glucocorticoid receptor signaling (AID 588533; active = well fitted inhibition curve with a large enough effect in the signal ratio, with a control signal flat, not every such curve was filed as active; the % refers to the signal ratio;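 also: cells stimulated with 2 nM dexamethasone as agonist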)
# Method in brief: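 Antagonist-mode qHTS: compound titrations added to GRE-bla HeLa cells, then dexamethasone 2 nM final; 18 h, 37 C. CCF4 FRET fluorescence normalized to dexamethasone and DMSO; IC50 from Hill fit.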
# Ubiquitin carboxyl-terminal hydrolase 1 (Homo sapiens), sequence (O94782 whole entry, looked up): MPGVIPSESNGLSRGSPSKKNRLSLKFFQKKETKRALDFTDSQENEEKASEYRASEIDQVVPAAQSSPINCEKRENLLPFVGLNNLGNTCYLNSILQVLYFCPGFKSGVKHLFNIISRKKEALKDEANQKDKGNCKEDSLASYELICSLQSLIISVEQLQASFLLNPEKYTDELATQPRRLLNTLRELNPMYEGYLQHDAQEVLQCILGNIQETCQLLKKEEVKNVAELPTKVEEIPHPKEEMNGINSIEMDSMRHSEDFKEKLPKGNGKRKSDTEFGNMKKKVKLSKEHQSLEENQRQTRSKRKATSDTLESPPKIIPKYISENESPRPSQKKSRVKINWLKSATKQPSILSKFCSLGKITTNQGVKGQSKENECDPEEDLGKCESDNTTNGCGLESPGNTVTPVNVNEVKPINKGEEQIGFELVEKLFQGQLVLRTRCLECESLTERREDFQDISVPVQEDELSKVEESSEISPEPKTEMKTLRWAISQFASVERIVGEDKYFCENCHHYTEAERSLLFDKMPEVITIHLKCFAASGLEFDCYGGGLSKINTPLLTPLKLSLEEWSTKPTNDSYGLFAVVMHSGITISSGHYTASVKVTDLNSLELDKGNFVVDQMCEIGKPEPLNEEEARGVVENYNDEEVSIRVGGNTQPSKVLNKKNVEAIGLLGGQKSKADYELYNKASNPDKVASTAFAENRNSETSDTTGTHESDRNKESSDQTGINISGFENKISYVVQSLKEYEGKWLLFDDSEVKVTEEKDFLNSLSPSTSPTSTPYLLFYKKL
# phosphoglycerate mutase (Leishmania major), sequence (Q4Q090 1-553): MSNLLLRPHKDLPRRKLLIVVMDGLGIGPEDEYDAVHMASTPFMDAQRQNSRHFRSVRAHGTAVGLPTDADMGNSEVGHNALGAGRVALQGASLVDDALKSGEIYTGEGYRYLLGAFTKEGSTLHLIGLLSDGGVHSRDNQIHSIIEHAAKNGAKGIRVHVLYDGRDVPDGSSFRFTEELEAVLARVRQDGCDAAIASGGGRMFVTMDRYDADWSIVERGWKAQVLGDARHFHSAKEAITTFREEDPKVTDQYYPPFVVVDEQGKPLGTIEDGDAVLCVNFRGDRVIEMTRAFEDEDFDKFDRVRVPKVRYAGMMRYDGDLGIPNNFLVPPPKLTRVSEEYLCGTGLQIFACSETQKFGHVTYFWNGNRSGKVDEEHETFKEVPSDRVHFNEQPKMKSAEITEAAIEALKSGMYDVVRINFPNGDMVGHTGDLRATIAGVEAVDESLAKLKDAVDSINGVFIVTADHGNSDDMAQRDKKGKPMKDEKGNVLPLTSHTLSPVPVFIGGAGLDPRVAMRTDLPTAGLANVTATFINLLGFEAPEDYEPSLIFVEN
# Peptidyl-prolyl cis-trans isomerase NIMA-interacting 1 (Homo sapiens), sequence (Q13526 whole entry, looked up): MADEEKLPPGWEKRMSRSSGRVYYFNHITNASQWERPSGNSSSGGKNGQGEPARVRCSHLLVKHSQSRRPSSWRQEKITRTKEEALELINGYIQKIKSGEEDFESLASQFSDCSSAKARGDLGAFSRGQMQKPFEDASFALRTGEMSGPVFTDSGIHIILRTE
# Galactokinase (Homo sapiens), sequence (P51570 whole entry, looked up): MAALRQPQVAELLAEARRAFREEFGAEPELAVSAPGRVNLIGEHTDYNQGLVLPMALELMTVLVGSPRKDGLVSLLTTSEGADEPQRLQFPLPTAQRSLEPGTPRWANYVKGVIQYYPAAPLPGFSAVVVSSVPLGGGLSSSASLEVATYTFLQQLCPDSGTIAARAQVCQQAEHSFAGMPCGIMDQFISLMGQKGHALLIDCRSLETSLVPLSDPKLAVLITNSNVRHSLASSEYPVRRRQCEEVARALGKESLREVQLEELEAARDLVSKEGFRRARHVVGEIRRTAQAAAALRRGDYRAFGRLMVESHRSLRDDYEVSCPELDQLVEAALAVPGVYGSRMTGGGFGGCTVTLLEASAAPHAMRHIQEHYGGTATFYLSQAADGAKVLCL
# DNA dC->dU-editing enzyme APOBEC-3G (Homo sapiens), sequence (Q9HC16 whole entry, looked up): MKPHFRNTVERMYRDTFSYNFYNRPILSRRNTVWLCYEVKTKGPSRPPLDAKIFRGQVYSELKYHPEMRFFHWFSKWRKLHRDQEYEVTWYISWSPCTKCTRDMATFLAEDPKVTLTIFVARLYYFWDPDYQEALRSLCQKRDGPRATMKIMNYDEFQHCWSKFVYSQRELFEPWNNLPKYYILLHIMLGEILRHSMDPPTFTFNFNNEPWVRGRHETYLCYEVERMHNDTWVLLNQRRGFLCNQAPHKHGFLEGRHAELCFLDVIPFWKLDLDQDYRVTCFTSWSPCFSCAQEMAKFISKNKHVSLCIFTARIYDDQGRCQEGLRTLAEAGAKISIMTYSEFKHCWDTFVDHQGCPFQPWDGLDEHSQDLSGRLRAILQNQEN
# Phosphoglycerate kinase, glycosomal (Trypanosoma brucei brucei), sequence (P07378 whole entry, looked up): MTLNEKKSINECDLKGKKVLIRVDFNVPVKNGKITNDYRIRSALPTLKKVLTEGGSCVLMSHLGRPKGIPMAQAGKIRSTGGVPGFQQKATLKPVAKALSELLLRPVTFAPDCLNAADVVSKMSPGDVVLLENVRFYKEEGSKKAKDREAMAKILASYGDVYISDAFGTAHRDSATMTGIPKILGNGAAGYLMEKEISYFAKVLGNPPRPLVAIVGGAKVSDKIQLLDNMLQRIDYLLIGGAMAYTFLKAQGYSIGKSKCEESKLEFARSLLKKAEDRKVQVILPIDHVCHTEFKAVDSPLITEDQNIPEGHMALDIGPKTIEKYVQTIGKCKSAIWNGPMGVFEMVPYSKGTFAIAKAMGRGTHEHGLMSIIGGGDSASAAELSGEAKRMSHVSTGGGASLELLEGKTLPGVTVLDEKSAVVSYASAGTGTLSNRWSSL
# Androgen receptor (Homo sapiens), sequence (P10275 whole entry, looked up): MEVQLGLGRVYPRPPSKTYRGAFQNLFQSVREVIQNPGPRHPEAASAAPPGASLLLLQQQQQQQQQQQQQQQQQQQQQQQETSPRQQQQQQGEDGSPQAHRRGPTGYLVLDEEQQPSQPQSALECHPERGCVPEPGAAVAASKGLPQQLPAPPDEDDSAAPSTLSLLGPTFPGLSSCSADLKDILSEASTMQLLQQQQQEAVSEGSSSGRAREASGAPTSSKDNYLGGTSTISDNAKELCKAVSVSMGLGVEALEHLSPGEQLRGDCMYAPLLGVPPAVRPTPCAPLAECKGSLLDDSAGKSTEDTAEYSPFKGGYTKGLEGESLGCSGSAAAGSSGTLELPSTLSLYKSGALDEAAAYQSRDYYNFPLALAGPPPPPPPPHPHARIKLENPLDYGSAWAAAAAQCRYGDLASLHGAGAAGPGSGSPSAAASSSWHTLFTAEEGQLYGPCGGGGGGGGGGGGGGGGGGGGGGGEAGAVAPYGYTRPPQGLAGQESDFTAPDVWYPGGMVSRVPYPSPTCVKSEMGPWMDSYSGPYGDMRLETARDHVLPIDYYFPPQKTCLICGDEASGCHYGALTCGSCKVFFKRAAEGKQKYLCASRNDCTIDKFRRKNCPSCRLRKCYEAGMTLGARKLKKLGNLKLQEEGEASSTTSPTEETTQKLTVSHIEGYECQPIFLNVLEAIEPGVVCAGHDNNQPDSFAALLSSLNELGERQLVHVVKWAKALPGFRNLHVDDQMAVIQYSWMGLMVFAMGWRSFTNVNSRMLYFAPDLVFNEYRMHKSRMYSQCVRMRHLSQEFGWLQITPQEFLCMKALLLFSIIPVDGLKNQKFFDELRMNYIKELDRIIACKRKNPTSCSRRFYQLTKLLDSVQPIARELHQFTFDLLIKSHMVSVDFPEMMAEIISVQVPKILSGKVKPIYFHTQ
# Glucocorticoid receptor (Homo sapiens), sequence (P04150 whole entry, looked up): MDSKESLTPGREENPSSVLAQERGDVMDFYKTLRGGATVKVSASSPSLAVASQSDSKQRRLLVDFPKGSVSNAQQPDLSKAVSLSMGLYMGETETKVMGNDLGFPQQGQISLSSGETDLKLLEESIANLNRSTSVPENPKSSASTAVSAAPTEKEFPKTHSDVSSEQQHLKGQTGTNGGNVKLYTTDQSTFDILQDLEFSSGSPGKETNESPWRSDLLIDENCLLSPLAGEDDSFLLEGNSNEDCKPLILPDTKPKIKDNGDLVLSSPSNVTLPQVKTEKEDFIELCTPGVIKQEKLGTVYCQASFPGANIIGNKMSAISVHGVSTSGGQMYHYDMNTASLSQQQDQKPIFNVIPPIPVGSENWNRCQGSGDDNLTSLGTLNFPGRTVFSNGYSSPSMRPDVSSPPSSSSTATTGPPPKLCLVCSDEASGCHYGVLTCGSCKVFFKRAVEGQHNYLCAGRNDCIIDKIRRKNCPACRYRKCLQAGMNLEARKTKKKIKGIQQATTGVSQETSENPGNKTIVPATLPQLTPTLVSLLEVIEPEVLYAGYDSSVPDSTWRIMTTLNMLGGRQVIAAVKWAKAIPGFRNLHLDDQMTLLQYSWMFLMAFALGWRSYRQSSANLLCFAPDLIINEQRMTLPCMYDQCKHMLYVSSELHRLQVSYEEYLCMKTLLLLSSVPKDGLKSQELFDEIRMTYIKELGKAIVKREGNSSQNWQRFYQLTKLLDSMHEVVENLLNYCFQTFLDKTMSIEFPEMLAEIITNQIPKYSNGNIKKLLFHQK
# Estrogen receptor (Homo sapiens), sequence (P03372 whole entry, looked up): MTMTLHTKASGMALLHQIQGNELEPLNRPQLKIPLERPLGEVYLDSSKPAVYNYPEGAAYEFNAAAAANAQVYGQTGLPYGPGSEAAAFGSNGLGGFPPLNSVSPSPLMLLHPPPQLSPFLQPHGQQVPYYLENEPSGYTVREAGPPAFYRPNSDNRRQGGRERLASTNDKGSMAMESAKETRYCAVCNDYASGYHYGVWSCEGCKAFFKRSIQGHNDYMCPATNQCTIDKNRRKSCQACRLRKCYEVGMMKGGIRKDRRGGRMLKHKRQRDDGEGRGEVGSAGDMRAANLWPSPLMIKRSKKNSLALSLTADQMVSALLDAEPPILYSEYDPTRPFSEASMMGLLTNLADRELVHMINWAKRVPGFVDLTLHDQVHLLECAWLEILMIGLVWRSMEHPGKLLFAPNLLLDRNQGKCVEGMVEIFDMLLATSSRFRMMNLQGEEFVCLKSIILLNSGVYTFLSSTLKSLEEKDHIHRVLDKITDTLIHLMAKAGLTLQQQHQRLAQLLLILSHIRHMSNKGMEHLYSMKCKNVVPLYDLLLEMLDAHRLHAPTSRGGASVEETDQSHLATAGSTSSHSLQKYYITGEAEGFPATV
Structure (SMILES),Potency [1],viability change [1] [%],outcome [2],Potency [3],Potency [4],Potency [5],Potency [6],Potency [7],Potency [8],Potency [9],Potency [10],Potency [11],Potency [12],activation [13],outcome [14],Potency [15]
O=c1onc2n1-c1cc(Br)ccc1OC2,inactive,-3.61,inactive,inactive,inactive,inactive,inactive,inactive,inactive,inactive,–,–,–,–,–,–
O=S(=O)(c1cccc2c(Cl)cccc12)N1CCCNCC1,inactive,2.63,inactive,inactive,inactive,inactive,inactive,inactive,inactive,–,inactive,inactive,–,–,–,–
N[C@@H](CCC(=O)N[C@H](CSN=O)C(=O)NCC(=O)O)C(=O)O,inactive,5.63,inactive,inactive,inactive,inactive,inactive,inactive,inactive,inactive,–,–,–,–,–,–
CCCn1c(=O)c2[nH]c(-c3ccc(S(=O)(=O)O)cc3)nc2n(CCC)c1=O,inactive,-4.01,inactive,inactive,inactive,inactive,inactive,inactive,inactive,inactive,–,–,–,–,–,–
N#Cc1cc2nc(O)c(O)nc2cc1[N+](=O)[O-],inactive,-8.54,inactive,inactive,inactive,inactive,inactive,inactive,inactive,–,–,inactive,–,–,–,–
COc1ccc(CCN(C)CCc2ccc(OC)c(OC)c2)cc1OC,inactive,4.35,inactive,inactive,inactive,inactive,inactive,inactive,inactive,–,inactive,inactive,–,–,–,–
N=C(N)SCCc1cnc[nH]1,inactive,-8.6,inactive,inactive,inactive,inactive,inactive,inactive,inactive,inactive,–,inactive,–,–,–,–
CCOC(=O)C12CC1/C(=N/O)c1ccccc1O2 (stereo unspecified),inactive,1.91,inactive,inactive,inactive,inactive,inactive,inactive,inactive,inactive,–,–,–,–,–,–
Cn1c(=O)c2c(nc(/C=C/c3cccc(Cl)c3)n2C)n(C)c1=O,inactive,3.93,inactive,inactive,inactive,inactive,inactive,inactive,inactive,inactive,–,–,–,–,–,–
O=[N+]([O-])c1cccc2c(Br)[nH]nc12,inactive,2.48,inactive,inactive,inactive,inactive,inactive,inactive,inactive,inactive,–,inactive,–,–,–,–
O=C1OC(=O)C2C3CCC(O3)C12 (stereo unspecified),inactive,-3.78,inactive,inactive,inactive,inactive,inactive,inactive,inactive,–,inactive,inactive,–,–,–,–
N[C@H](C(=O)O)[C@H]1C[C@@H]1C(=O)O,inactive,2.9,inactive,inactive,inactive,inactive,inactive,inactive,inactive,inactive,–,–,–,–,–,–
NC1CONC1=O (stereo unspecified),inactive,2.91,inactive,inactive,inactive,inactive,inactive,inactive,inactive,inactive,–,–,–,–,–,–
CCN1C(=O)C=CC1=O,inactive,1.81,inactive,inactive,inactive,inactive,inactive,inactive,inactive,inactive,–,–,–,–,–,–
CCN(CC)CCCCCCCCOC(=O)c1cc(OC)c(OC)c(OC)c1,inactive,6.3,inactive,inactive,inactive,inactive,inactive,inactive,–,inactive,inactive,–,–,–,–,–
COc1cc(CNC(=O)CCCCCCC(C)C)ccc1O,inactive,-9.77,inactive,inactive,inactive,inactive,inactive,inactive,inactive,inactive,–,inactive,–,–,–,–
C[C@H](O)C(=O)C1=Nc2c(nc(N)[nH]c2=O)NC1,inactive,8.34,inactive,inactive,inactive,inactive,inactive,inactive,–,inactive,56.2 µM (active),–,–,–,–,–
N[C@H]1CONC1=O,inactive,1.32,inactive,inactive,inactive,inactive,inactive,inactive,inactive,inactive,–,–,–,–,–,–
COc1ccc2c(c1)CCC1C2CC[C@@]2(C)C1CC[C@@H]2NCCCCCCN1C(=O)C=CC1=O (stereo partly specified),inactive,-5.2,inactive,inactive,inactive,inactive,inactive,inactive,inactive,inactive,–,–,–,–,–,–
CCCCCCCCCCCCCCSCC(=O)O,inactive,0.626,inactive,inactive,inactive,23.9 µM (active),inactive,inactive,inactive,inactive,25.1 µM (active),–,inactive,-2.58% (inactive),inactive,inactive
